{"source": "PubChem BioAssay AID977610", "origin": "cited, not measured here", "assay": "PubChem AID 977610", "conditions": "PDB protein-ligand complexes, literature Ki", "note": "Among all 3,600 compounds or so, about 3,600 (100%) were called active. The limit is not given here; nearly all actives have Ki up to about 18000 µM. So high a share suggests a set chosen from earlier hits. This is one part of the list."}
{"smiles": "CS[C@H](CCCC1C(=O)NC(N)NC1N)c1ccc(C(=O)N[C@@H](CCC(=O)O)C(=O)O)cc1", "note": "(stereo partly drawn)", "values": [{"measurement": "Ki", "setting": "protein: Trifunctional purine biosynthetic protein adenosine-3, PDB entry 4ew3", "result": "0.18 µM (active)"}]}
{"smiles": "CS[C@@H](CCCC1C(=O)NC(N)NC1N)c1ccc(C(=O)N[C@@H](CCC(=O)O)C(=O)O)cc1", "note": "(stereo partly drawn)", "values": [{"measurement": "Ki", "setting": "protein: Trifunctional purine biosynthetic protein adenosine-3, PDB entry 4ew2", "result": "0.21 µM (active)"}]}
{"smiles": "NC(=O)[C@H]1CCCc2c1[nH]c1ccc(Cl)cc21", "values": [{"measurement": "Ki", "setting": "protein: NAD-DEPENDENT PROTEIN DEACETYLASE SIRTUIN-3, MITOCHONDRIAL, PDB entry 4bvb", "result": "33.4 µM (active)"}]}
{"smiles": "CC(C)N(C[C@H]1O[C@@H](n2cnc3c(N)ncnc32)[C@H](O)[C@@H]1O)C1CC(CCc2nc3ccc(C(C)(C)C)cc3[nH]2)C1", "note": "(stereo partly drawn)", "values": [{"measurement": "Ki", "setting": "protein: Histone-lysine N-methyltransferase, H3 lysine-79 specific, PDB entry 4hra", "result": "8e-05 µM (active)"}]}
{"smiles": "OC[C@H]1OCC[C@@H](O)[C@H]1O", "values": [{"measurement": "Ki", "setting": "protein: GALACTOCEREBROSIDASE, PDB entry 4ccd", "result": "32 µM (active)"}]}
{"smiles": "O=C(O)CCC(=O)O", "values": [{"measurement": "Ki", "setting": "protein: Delta-1-pyrroline-5-carboxylate dehydrogenase, mitochondrial, PDB entry 4lh2", "result": "58000 µM (active)"}]}
{"smiles": "N[C@@H](CCCNC(=O)C[P+](O)(O)O)C(=O)O", "values": [{"measurement": "Ki", "setting": "protein: human ornithine transcarbamylase, PDB entry 1oth", "result": "0.1 µM (active)"}]}
{"smiles": "OC[C@@H]1[C@@H](O)[C@H](O)[C@@H](O)[C@@H]1NCc1ccc(Br)cc1", "values": [{"measurement": "Ki", "setting": "protein: strictosidine glucosidase, PDB entry 3zj8", "result": "127 µM (active)"}]}
{"smiles": "NC(N)c1ccc([C@H](N)[P+](O)(O)O)cc1", "values": [{"measurement": "Ki", "setting": "protein: M1 family aminopeptidase, PDB entry 4k5p", "result": "345 µM (active)"}]}
{"smiles": "N[C@@H](c1ccc(-n2cccn2)cc1)[P+](O)(O)O", "values": [{"measurement": "Ki", "setting": "protein: M1 family aminopeptidase, PDB entry 4k5o", "result": "104 µM (active)"}, {"measurement": "Ki", "setting": "protein: M17 leucyl aminopeptidase, PDB entry 4k3n", "result": "0.011 µM (active)"}]}
{"smiles": "NC(N)Nc1ccc([C@H](N)[P+](O)(O)O)cc1", "values": [{"measurement": "Ki", "setting": "protein: M1 family aminopeptidase, PDB entry 4k5n", "result": "127 µM (active)"}]}
{"smiles": "NC(N)Nc1ccc(C=O)cc1", "values": [{"measurement": "Ki", "setting": "protein: Bovine beta trypsin, PDB entry 1gbt", "result": "10000 µM (active)"}]}
{"smiles": "C=CCNC(=O)[C@@H](NC(=O)[C@@](O)(CCCN(Cc1ccc(-c2cccnc2)cc1)NC(=O)[C@@H](NC(=O)OC)C(C)(C)C)Cc1ccc(CC=C)cc1)C(C)C", "values": [{"measurement": "Ki", "setting": "protein: HIV-1 protease, PDB entry 4cpq", "result": "0.018 µM (active)"}]}
{"smiles": "C=CCNC(=O)[C@@H](NC(=O)[C@@](O)(CCCN(Cc1ccc(Br)cc1)NC(=O)[C@@H](NC(=O)OC)C(C)(C)C)Cc1ccccc1)C(C)(C)C", "values": [{"measurement": "Ki", "setting": "protein: PROTEASE, PDB entry 3zps", "result": "0.005 µM (active)"}]}
{"smiles": "C=CCNC(=O)[C@@H](NC(=O)[C@@](O)(CCCN(Cc1ccc(-c2cccs2)cc1)NC(=O)[C@@H](NC(=O)OC)C(C)(C)C)Cc1ccc(CC=C)cc1)C(C)C", "values": [{"measurement": "Ki", "setting": "protein: HIV-1 protease, PDB entry 4cpr", "result": "0.035 µM (active)"}]}
{"smiles": "CCCNC(=O)[C@@H](NC(=O)[C@@](O)(CCCN(Cc1ccc(-c2ccncc2)cc1)NC(=O)[C@@H](NC(=O)OC)C(C)(C)C)Cc1ccc(CCC)cc1)C(C)C", "values": [{"measurement": "Ki", "setting": "protein: HIV-1 protease, PDB entry 4cp7", "result": "0.0078 µM (active)"}]}
{"smiles": "CC1=C(C(=O)O)N[C@@H]([C@@H](C=O)NC(=O)Cc2cccs2)SC1", "values": [{"measurement": "Ki", "setting": "protein: Carboxylesterases, PDB entry 4ivk", "result": "140 µM (active)"}]}
{"smiles": "Cc1cc(C)nc(N)n1", "values": [{"measurement": "Ki", "setting": "protein: PDE10A2, PDB entry 4llx", "result": "1300 µM (active)"}]}
{"smiles": "CNc1nc2cc3nc[nH]c(=O)c3cc2[nH]1", "values": [{"measurement": "Ki", "setting": "protein: Queuine tRNA-ribosyltransferase, PDB entry 3GEV", "result": "2.9 µM (active)"}, {"measurement": "Ki", "setting": "protein: Queuine tRNA-ribosyltransferase, PDB entry 3V0Y", "result": "4.1 µM (active)"}]}
{"smiles": "CC(C)[C@@H]1NC(=O)[C@H](CCC(=O)O)NC(=O)[C@H](Cc2ccc(O)cc2)NC(=O)[C@H](CCCNC(N)N)NC(=O)[C@H](CO)NC(=O)[C@@H](NC(=O)[C@H](C)N)CSCc2cc3cc(c2)CSC[C@H](NC(=O)[C@H](CC(=O)O)NC1=O)C(=O)N[C@@H](CCCNC(N)N)C(=O)NCC(=O)N[C@@H](CCCNC(N)N)C(=O)N[C@H](CO)C(=O)N[C@@H](CO)C(=O)N[C@@H](C)C(=O)N[C@H](C(=O)NCC(N)=O)CSC3", "values": [{"measurement": "Ki", "setting": "protein: Urokinase-type plasminogen activator (C122A, N145Q mutation), PDB entry 4jk5", "result": "0.028 µM (active)"}]}
{"smiles": "CC[C@H]1NC(=O)[C@H](CCCNC(N)N)NC(=O)CNC(=O)[C@H](CCCNC(N)N)NC(=O)[C@@H]2CSCc3cc(cc(c3)CSC[C@@H](C(=O)NCC(N)=O)NC(=O)[C@H](C)NC(=O)[C@H](CO)NC1=O)CSC[C@H](NC(=O)[C@H](C)N)C(=O)N[C@@H](CO)C(=O)N[C@@H](CCCNC(N)N)C(=O)N[C@@H](Cc1ccc(O)cc1)C(=O)N[C@@H](CCC(=O)O)C(=O)N[C@@H](C(C)C)C(=O)N[C@@H](CC(=O)O)C(=O)N2", "values": [{"measurement": "Ki", "setting": "protein: Urokinase-type plasminogen activator (C299A, N322Q mutation), PDB entry 4jk6", "result": "0.064 µM (active)"}]}
{"smiles": "NC1=NC2=NC[C@@H](CNc3ccc(C(=O)N[C@@H](CCC(=O)O)C(=O)O)cc3)N(C=O)C2C(=O)N1", "note": "(stereo partly drawn)", "values": [{"measurement": "Ki", "setting": "protein: Serine hydroxymethyltransferase, putative SHMT, PDB entry 4oyt", "result": "1550 µM (active)"}]}
{"smiles": "C[C@]12CC[C@@H](O)C[C@@H]1CC[C@@H]1[C@@H]2CC[C@]2(C)C=CC[C@@H]12", "values": [{"measurement": "Ki", "setting": "protein: Mus musculus constitutive androstane receptor, PDB entry 1xnx", "result": "0.416 µM (active)"}]}
{"smiles": "C[C@@H](NC(=O)CCCC[C@@H](N)C(=O)O)[C@H](O)C(F)(F)F", "values": [{"measurement": "Ki", "setting": "protein: D-ALANYL-D-ALANINE CARBOXYPEPTIDASE, PDB entry 3zcz", "result": "0.17 µM (active)"}]}
{"smiles": "Cc1cc(C)c(Nc2nc(Nc3ccc(C#N)cc3)nc(OCCCN3CCOCC3)n2)c(C)c1", "values": [{"measurement": "Ki", "setting": "protein: HIV-1 reverse transcriptase, p66 subunit RT52A, PDB entry 4o44", "result": "0.014 µM (active)"}]}
{"smiles": "CC(C)N1CCC(C(=O)Nc2c(OCCCO[C@@H]3O[C@H](CO)[C@@H](O)[C@H](O)[C@H]3O)cccc2OCc2cc(-c3ccc(Cl)s3)on2)CC1", "values": [{"measurement": "Ki", "setting": "protein: Alpha Thrombin, hfIIa, PDB entry 4n3l", "result": "0.1 µM (active)"}]}
{"smiles": "Nc1cc(Cl)nc(N)n1", "values": [{"measurement": "Ki", "setting": "protein: PDE10A2, PDB entry 4ms0", "result": "410 µM (active)"}]}
{"smiles": "CCCCCCCCOc1cccc(CSc2ccc(Br)cc2C(=O)O)c1", "values": [{"measurement": "Ki", "setting": "protein: Dehydrosqualene synthase, PDB entry 3tfv", "result": "0.08 µM (active)"}]}
{"smiles": "CC(C)Nc1cc(=O)n(-c2ccccc2)nc1-c1ncn[nH]1", "values": [{"measurement": "Ki", "setting": "protein: MEMBRANE PRIMARY AMINE OXIDASE, PDB entry 4btx", "result": "0.29 µM (active)"}]}
{"smiles": "c1ccc(-c2nc(N3CCOCC3)c3sccc3n2)cc1", "values": [{"measurement": "Ki", "setting": "protein: 3-OXOACYL-[ACYL-CARRIER-PROTEIN] REDUCTASE FABG, PDB entry 4bny", "result": "0.08 µM (active)"}]}
{"smiles": "O=C(O)C1=C[C@H]2OCC=C[C@@](O)(C1)[C@H]2O", "values": [{"measurement": "Ki", "setting": "protein: SHIKIMATE KINASE, PDB entry 4bqs", "result": "62 µM (active)"}]}
